Measured values taken from PubChem BioAssay AID1903 (Southern Research Specialized Biocontainment Screening …, 2009).
Where “and” joins values, the source holds several entries; their conditions need not be identical. Equal values may be shown once. Out of some 310,000 compounds screened, about 1,200 (0.39%) were called active. The rule behind the calls is not given here. Only a sample is shown. Potency and affinity values are given separately.

Biological target: Large T antigen (Simian virus 40) (UniProt P03070)
Assay: SV40 large T antigen inhibitors, biochemical (AID 1903)
Settings: SV40 large T antigen ATPase/helicase inhibition assay; at 20 µM; stronger effect = higher value

Large T antigen (Simian virus 40), sequence (P03070 whole entry, looked up): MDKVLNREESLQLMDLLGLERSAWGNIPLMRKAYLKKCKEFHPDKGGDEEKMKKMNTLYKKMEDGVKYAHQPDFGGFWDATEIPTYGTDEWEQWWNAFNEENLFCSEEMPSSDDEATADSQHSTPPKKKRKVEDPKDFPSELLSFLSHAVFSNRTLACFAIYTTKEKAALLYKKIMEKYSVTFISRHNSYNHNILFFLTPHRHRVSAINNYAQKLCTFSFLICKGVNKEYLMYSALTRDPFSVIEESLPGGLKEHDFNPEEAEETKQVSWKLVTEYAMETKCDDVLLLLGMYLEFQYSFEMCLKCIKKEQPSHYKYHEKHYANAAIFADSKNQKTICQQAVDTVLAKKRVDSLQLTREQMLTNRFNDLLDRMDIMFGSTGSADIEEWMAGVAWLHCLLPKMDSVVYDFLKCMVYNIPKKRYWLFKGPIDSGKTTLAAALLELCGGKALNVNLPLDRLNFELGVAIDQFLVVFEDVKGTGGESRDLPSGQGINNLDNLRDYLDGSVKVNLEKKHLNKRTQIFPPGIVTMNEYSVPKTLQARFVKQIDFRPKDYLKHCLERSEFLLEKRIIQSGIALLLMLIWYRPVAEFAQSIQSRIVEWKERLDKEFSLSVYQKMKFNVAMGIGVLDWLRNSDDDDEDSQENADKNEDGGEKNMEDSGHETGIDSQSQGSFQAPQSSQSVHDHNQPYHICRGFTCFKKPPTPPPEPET

inhibition, inactive:
O=C(Cn1nc(-c2cccs2)ccc1=O)Nc1ccc(Br)cc1 3.47%, O=C1CC(C(=O)Nc2ccc(Cl)cc2[N+](=O)[O-])C2(CCCCC2)O1 (configuration not stated) 6.86%, COc1ccccc1OCc1nn[nH]n1 11.9%, CCC1CCCCN1CCCNC(=O)c1cc2c(=O)[nH]c3ccccc3c2n1C (configuration not stated) 8.49%, O=C(Nc1c(Cl)cc(Cl)cc1-c1nc2ccccc2s1)c1ccc(Br)o1 6.8%, COC(CN(C)C(=O)c1ccc(CS(=O)(=O)c2ccccc2C)o1)OC 6.06%, Cc1nnc(-c2ccccc2)c[n+]1[O-] 2.44%, Oc1c(Br)cc(/C=N/n2c(-c3ccccc3)n[nH]c2=S)c(O)c1Br 30.1%, Oc1c(Br)cc(/C=N/n2c(-c3ccccc3)n[nH]c2=S)cc1Br 29.7%, CCOC(=O)N/N=C(/C)c1ccc(N2C(=O)C3CCCCC3C2=O)cc1 (configuration not stated) 11.8%, O=C(O)c1ccc(N(Cc2ccccc2)S(=O)(=O)c2ccccc2)cc1 1.43% and 0.12%, CN(C[C@H](Cc1ccccc1)N(C[C@H](Cc1ccccc1)N(CCc1cc(C(F)(F)F)cc(C(F)(F)F)c1)N=O)N=O)N=O 0.235%, Cc1c(NC(=O)CN2CCN(c3ccccc3)CC2)c(=O)n(-c2ccccc2)n1C 3.86%, Cc1c(NC(=O)CN2CCN(c3ccc(F)cc3)CC2)c(=O)n(-c2ccccc2)n1C 6.05%, O=C(CN1CCN(c2ccc(F)cc2)CC1)Nc1ccc2c(c1)OCCO2 8.68%, Cc1cc(C)cc(OCC(=O)OCC(=O)Nc2c(C)n(C)n(-c3ccccc3)c2=O)c1 15.2%, O=C(CN1CCN(c2ccccc2)CC1)Nc1ccc2c(c1)OCCO2 -0.06%, COc1ccc(N2CCN(CC(=O)Nc3sccc3C#N)CC2)cc1 8.41%, CCC(=O)c1ccc(OCC(=O)OCC(=O)Nc2c(C)n(C)n(-c3ccccc3)c2=O)cc1 12.3%, N#Cc1ccsc1NC(=O)CN1CCN(c2ccccc2)CC1 9.52%, CCOc1ccc(C2/C(=C(/O)c3ccc4c(c3)CC(C)O4)C(=O)C(=O)N2CCCn2ccnc2)cc1OCC (configuration not stated) 2.21%, Cc1ccsc1/C=N/NC(=O)c1cccnc1 10.3%, COc1cccc(N/C=C/C(=O)c2ccc(OC)c(OC)c2)c1 15.6%, Cc1cc(NC(=O)c2ccc3c(c2)C(=O)N(C)C3=O)no1 21.4%, COc1ccccc1C(=O)Nc1cccc2c1CCCC2 3.42%, Cc1cc(CNC(=O)CCc2nnc(CCCc3ccccc3)o2)nn1C 23%, Cc1cccc(N(CC(=O)NCc2ccc3c(c2)OCO3)C(=O)CCC(=O)Nc2ccccn2)c1 3.36%, c1ccc(OCCOCCSc2ncccn2)cc1 3.66%, COc1cccc(-c2ccc3nnc(SCC(=O)N4CCOCC4)n3n2)c1 8.56%, COc1cc(OC)c(C(=O)OCC(=O)N2CCOCC2)cc1OC -1.18%, COc1ccc(N2CCN(CC(=O)Nc3cc(C)on3)CC2)cc1 12.3%, CC(C)(C)NC(=O)NC(=O)CN1CCN(c2ccccc2)CC1 -1%, CC(=O)c1ccc(N2CCN(CC(=O)Nc3cc(C)on3)CC2)cc1 11.5%, COc1ccc(N2CCN(CC(=O)NC(=O)NC(C)(C)C)CC2)cc1 22.3%, CCCN(CC(=O)Nc1ccc(Cl)cc1Cl)Cc1cc(=O)n2ccsc2n1 -0.76%, COc1ccc(C(=O)NCc2nnc(SCC(=O)Nc3nnc(C)s3)o2)cc1 11.2%, Cc1ccc(S(=O)(=O)NCC(=O)N(CC(=O)NC2CCCC2)c2ccc3c(c2)OCCO3)cc1 6.71%, CCOc1c(C)cnc2c1c(=O)n(Cc1c(F)cccc1Cl)c(=O)n2C 18.6%, COc1ccc(N2Nc3n[nH]c(N)c3N2)cc1 34.9%, CCOc1ccc(N2C(N)=NC(N)=NC2(C)C)cc1 2.99%, COc1ccc(NC2=CC(c3ccc(OC)cc3)N(c3ccc(OC)cc3)C2=O)cc1 (configuration not stated) 11.9%, Cc1cc(NS(=O)(=O)c2cccs2)no1 -2.38%, CC(=O)Nc1cccc(NC(=O)CSc2ncc(C(=O)Nc3ccccc3)c(=O)n2C)c1 19.6%, Fc1ccccc1COc1ccc(Br)cc1CNCC1CCCO1 (configuration not stated) 4.34%, Cc1cccc(N2C(=O)c3ccc(Br)cc3C2=O)n1 8.73%, Cc1cccc(N2C(=O)c3ccccc3C2=O)n1 4.5%, Cc1csc(NC(=O)c2cc(=O)[nH]c3ccccc23)n1 5.64%, CN(C)S(=O)(=O)c1ccc(Cl)c(NC(=O)CN2CCNC(=O)C2)c1 5.76%, Cc1ccc(C)c(NC(=O)C(Sc2nc3ccccc3c(=O)n2CC(C)C)c2ccccc2)c1 (configuration not stated) 4.6%, COc1ccc(C=O)cc1CN1C(=O)c2ccccc2C1=O 0.06%, COc1ccc(C)cc1CN1C(=O)c2ccccc2C1=O 2.66%, COc1ccc(CN2CC(C(=O)N3CCOCC3)CC2=O)cc1 (configuration not stated) 13.7%, Cc1c(NC(=O)c2ccc(-c3ccc([N+](=O)[O-])cc3Cl)o2)c(=O)n(-c2ccccc2)n1C 7.53%, N=C1/C(=C\c2ccc(SCc3ccccc3)o2)C(=O)N=C2SC=NN12 -0.34%, CCS(=O)(=O)C1=NN2C(=N)/C(=C\c3ccc(SCc4ccco4)o3)C(=O)N=C2S1 59.6%, O=C1NC(=S)S/C1=C/c1ccc(OC(=O)c2ccco2)cc1 12%, CCC1=NN2C(=N)/C(=C\c3ccc(SCc4ccco4)o3)C(=O)N=C2S1 0.38%, CC1=NN2C(=N)/C(=C\c3ccc(SCc4ccccc4)o3)C(=O)N=C2S1 15.7%, O=C(O)CN1C(=O)/C(=C/c2ccc(SCc3ccccc3)o2)SC1=S 12.4%, Cc1ccc(-c2nnc(SC(C)C(=O)NCC3CCCO3)nc2-c2ccc(C)cc2)cc1 (configuration not stated) 7.01%, Cn1c(=O)n(CCOc2ccc(Cl)cc2Cl)c2ccccc21 24.1%, O=C(COC(=O)c1ccccc1Oc1ccccc1)NC1CCS(=O)(=O)C1 (configuration not stated) 2.91%, COc1ccc(C2c3sc(=O)[nH]c3SCC2C(N)=O)cc1 (configuration not stated) 12.6%, CCCCOP(=O)(c1ccc(N(C)C)cc1)C(O)c1ccccc1F (configuration not stated) 0.81%, O=C(CN(C(=O)CCC(=O)Nc1ccccn1)c1cccc(F)c1)NCc1ccc2c(c1)OCO2 5.37%, CCCNC(=O)N[C@@H](CCSC)C(=O)OC 1.19%, N#C/C(=C\c1ccccc1Cl)C(=O)NC(=O)Oc1ccccc1 23.3%, CCCCCc1nc2c(c(=O)c3ccccc3n2C)c(=O)n1Cc1ccc(OC)cc1 6.54%, c1ccc(-n2cc(CN3CCCC(CN4CCCC4)C3)c(-c3ccc4c(c3)OCO4)n2)cc1 (configuration not stated) 0.36%, CC(=O)c1cccc(NC(=O)CCNC(=O)c2ccccc2Cl)c1 7.59%, O=C(N/N=C(\c1ccccc1)c1cccnc1)c1cccc(F)c1 8.05%, O=C(N/N=C(\c1ccccc1)c1cccnc1)c1ccc(O)cc1 14.2%, CCOC(=O)C1CCCN(C(=O)c2cn(CC)c3ccc(S(=O)(=O)N(C)C)cc3c2=O)C1 (configuration not stated) 12.6%, Cc1c(Cl)cccc1NC(=O)Cn1cnc(S(=O)(=O)N2CCCC2)c1 12.7%, CC(NC(=S)Nc1ccc(Cl)cc1)C(c1ccccc1)N1CCOCC1 (configuration not stated) 8.17%, CC[n+]1c(C)sc2cc(OC)ccc21 8.13%, COc1ccc2sc(C)[n+](C)c2c1 11.2%, Cn1c(SCC(=O)Nc2ccc3c(c2)OCCO3)nnc1-c1cccnc1 -0.17%, COc1ccccc1N1CCN(/N=C/c2cccc(O)c2)CC1 7.2%, COc1ccc(/C=N/N2CCN(c3ccccc3OC)CC2)cc1OC 6.87%, Fc1ccc(C2=Nn3c(nnc3-c3ccco3)SC2)cc1 9.39%, c1ccc(C2=Nn3c(nnc3-c3ccco3)SC2)cc1 10.2%, CN1N=C(C(=O)N2CCCC(C(=O)c3cccc(C(F)(F)F)c3)C2)CCC1=O (configuration not stated) 2.73%, CCOc1ccccc1/C=N/n1c(COc2ccccc2)n[nH]c1=S 14.8%, O=c1/c(=C/c2ccc(O)c([N+](=O)[O-])c2)sc2nc3ccccc3n12 9.09%, CCN(CC)c1ccc(/C=c2\sc3nc4ccccc4n3c2=O)c(O)c1 11.3%, O=C(O)COCC(=O)Nc1ccc(-n2cnnn2)cc1 3.06%, C/C(=N\NC(=O)c1ccc([N+](=O)[O-])cc1)c1cccc([N+](=O)[O-])c1 6.04%, C/C(=N\NC(=O)Cn1cc([N+](=O)[O-])cn1)c1ccco1 -0.91%, C/C(=N\NC(=O)Cn1nc(C)c([N+](=O)[O-])c1C)c1ccc(O)cc1 34.5%, C/C(=N\NC(=O)c1cccc(N/N=C(\C)c2ccc([N+](=O)[O-])cc2)c1)c1ccc([N+](=O)[O-])cc1 7.03%, CC1(C)C2CCC(C2)C1(C)NC(=O)CNCc1cccs1 (configuration not stated) 5.5%
